# Compound activity: PubChem BioAssay, National Center for Advancing Translational Sciences (NCATS)
# Only some compounds are listed: those with a hit (about 7.4% of all), similar ones and a draw of the others.
# Rab9 prom act – qHTS Assay for Rab9 Promoter Activators. Potency, µM (highest dose often 9.22 µM), without a hit: top-dose activation, negative = inhibition, most hits filed as activators. Huh7 Rab9 promoter-luciferase reporter, luminescence, 24 h. 320,000 tested, 2.8% active; note: % of control where 0% means no effect; nearly all actives have a fitted effect of over 60% in size
#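 Rab9 promoter-driven luciferase in stably transfected Huh7 cells; 1500 cells/well rested 2 h, exposed to compound in DMSO for 24 h at 37 °C, 5% CO2. Luminescence read 10 min after adding luciferase reagent at ambient temperature.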
# ELG1 genotoxic – qHTS screen for small molecules that induce genotoxicity in human embryonic kidney (HEK293T) cells expressing luciferase-tagged ELG1. HEK293T ELG1-luciferase reporter, luminescence, 16 h. Potency, µM (doses to about 46 µM), for inactives: at the highest dose activity change, positive = activation, most hits filed as activators. 330,000 tested, 1.3% active. AID 504466, 2011; note: % of control where 0% means no effect; nearly all actives have a fitted effect of over 60% in size
#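 Genotoxic stress is detected as increased luminescence from luciferase-tagged ELG1 in HEK293T cells, measured with ONE-Glo after a 16 hr treatment at 37 °C.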
# FLuc counter – qHTS profiling assay for firefly luciferase inhibitor/activator using purifed enzyme and Km concentrations of substrates (counterscreen for miR-21 project) | purified FLuc, Km substrates, luminescence inhibition | 360,000 tested, 6.9% active | AID 588342, 2011 | Potency, µM (series often up to 57.5 µM), inactives show at the top dose activity change, negative = inhibition, most hits filed as inhibitors | Luciferin 4-monooxygenase (Photinus pyralis), P08659;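 note: plate controls were vehicle for no effect and reference inhibitor for full effect; nearly all actives have a fitted effect of over 55% in size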
# Target sequence (P08659 whole entry, looked up): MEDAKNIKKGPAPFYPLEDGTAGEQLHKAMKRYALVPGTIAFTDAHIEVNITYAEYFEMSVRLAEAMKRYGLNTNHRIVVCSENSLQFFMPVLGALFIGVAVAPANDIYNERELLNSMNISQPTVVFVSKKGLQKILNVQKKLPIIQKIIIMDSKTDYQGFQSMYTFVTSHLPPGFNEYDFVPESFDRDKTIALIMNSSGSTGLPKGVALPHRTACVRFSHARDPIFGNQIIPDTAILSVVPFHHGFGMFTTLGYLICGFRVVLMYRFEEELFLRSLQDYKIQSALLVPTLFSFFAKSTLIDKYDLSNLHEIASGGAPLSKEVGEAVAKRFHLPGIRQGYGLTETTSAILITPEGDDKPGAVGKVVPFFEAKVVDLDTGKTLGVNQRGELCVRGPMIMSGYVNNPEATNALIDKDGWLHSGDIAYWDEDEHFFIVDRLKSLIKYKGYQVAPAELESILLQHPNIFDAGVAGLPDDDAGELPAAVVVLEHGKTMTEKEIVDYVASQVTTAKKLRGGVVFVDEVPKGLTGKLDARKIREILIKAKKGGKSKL
#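 Purified P. pyralis luciferase (10nM final) with 10uM D-luciferin and 10uM ATP (Km levels) in 50mM Tris acetate pH 7.5, 10mM Mg acetate, 0.01% Tween-20, 0.05% BSA; qHTS 6-point titration, ~60 µM downward; luminescence read.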
# SMN2 splice enh – qHTS Assay for Enhancers of SMN2 Splice Variant Expression; AID 1458, 2008; Potency, µM (doses to about 46.1 µM), for the others: top-dose activity change, positive = activation, usual class: activators; 210,000 tested, 2.8% active; HEK293 SMN2-luciferase splicing reporter, luminescence, 30-36 h; note: % of control where 0% means no effect; nearly all actives have a fitted effect of over 55% in size
#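 HEK293 cells carry an SMN2 minigene-luciferase reporter in which exon 7 inclusion puts luciferase in frame. Cells were seeded at 2000 cells/well, attached for 10-12 hours, then exposed to compounds for 30-36 hours at 37C before ONE-Glo luminescence.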
# NPC1 promoter act – qHTS Assay for NPC1 Promoter Activators; Huh7 NPC1 promoter luciferase reporter, 24 h; Potency, µM (top dose mostly 9.22 µM), without a hit: top-dose activation, most hits filed as activators; 320,000 tested, 2.4% active; note: % of control where 0% means no effect; nearly all actives have a fitted effect of over 60% in size
#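 Stable NPC1-promoter luciferase Huh7 line; cpd (DMSO) 24 h, 37 °C, 5% CO2; Amplite luciferase reagent 10 min RT; luminescence readout. qHTS format.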
# Starred values were filed as active, the others as inactive; u = inconclusive; x = not tested or not shown. Calls come from the whole dose curve; as a rule, active = well fitted curve in the direction sought with a large enough effect; inconclusive = small, poorly fitted or top-dose-only effect, or another doubt; inactive = no such curve, though single readings can be large; an effect the other way counts as inactive or inconclusive. Potency is the fitted concentration of half-maximal effect.
SMILES,Rab9 prom act,ELG1 genotoxic,FLuc counter,SMN2 splice enh,NPC1 promoter act
Nc1c(-c2ccc(Cl)cc2)cnn1-c1cc(C(F)(F)F)cc(C(F)(F)F)c1,-2%,4%,-2%,x,1%
O=C(N/N=C/c1c[nH]c2ccccc12)c1ccncc1,9%,9%,u,6%,6%
COc1ccc(Nc2oc(-c3ccc(OC)cc3)nc2C#N)cc1,3.5µM*,u,2.4µM*,x,u
CC(Sc1ccc(Cl)cc1)C(=O)NNC(=O)c1ccccc1O (stereo not given),-3%,-1%,u,x,-1%
Cc1ccccc1-c1nnc(SCc2ccccc2)o1,u,15µM*,8.5µM*,14µM*,u
Cc1onc(-c2ccccc2)c1C(=O)OCC(=O)N1CCN(c2ccccc2)CC1,1%,-7%,-1%,x,-2%
COc1ccc(/C=C\C(=O)Oc2cccc(/C=N/NC(=O)Cc3ccc(OC)c(OC)c3)c2)cc1,u,u,11µM*,13µM*,u
O=C(Cc1nc2ccccc2[nH]1)c1ccc([N+](=O)[O-])cc1,u,u,15µM*,x,3.2µM*
O=C(Nc1cccc(Cl)c1)Nc1csc([N+](=O)[O-])c1,-14%,-8%,19µM*,x,-6%
Cc1cccc(-c2noc(Cc3ccc(Cl)cc3)n2)c1,u,18µM*,u,u,28%
C[C@@H]1CCC2[C@](C)(CO)[C@@H](O)CC[C@]2(C)[C@]12CCC(CO)(CCO)O2 (stereo not given in full),x,x,x,14%,x
O=C1c2cccc3cccc(c23)C(=O)N1CC1CCCO1 (stereo not given),9%,4%,-6%,10%,13%
O=C(OCc1ccc(Cl)cc1)c1cnccn1,6%,-1%,-4%,19%,4%
Cc1ccc(Nc2nc(CSc3nnc(-c4cccnc4)n3-c3ccccc3C)cs2)cc1,2%,1%,11µM*,-44%,3%
COc1ccc(CCN2CC(C(=O)N(C)CCc3cn[nH]c3)CCC2=O)cc1 (stereo not given),-4%,4%,1%,x,-2%
Cc1cc(C(=O)COC(=O)C2=COCCO2)c(C)n1-c1ccccc1,x,0.26µM*,x,x,x
Cc1ccccc1N(C(=O)CCC(=O)Nc1ccccn1)C(C(=O)NC(C)C)c1ccc(F)cc1 (stereo not given),1%,0%,0%,x,2%
CCCOc1cccc(C2c3c(oc4ccc(F)cc4c3=O)C(=O)N2Cc2ccc3c(c2)OCO3)c1 (stereo not given),x,x,-1%,-1%,x
N#Cc1ccccc1NC(=O)CN1C(=O)NC(Cc2c[nH]c3ccccc23)C1=O (stereo not given),0%,1%,9.5µM*,x,1%
CCOC(=O)c1c(S(=O)(=O)N2CCCC(C(=O)NCc3ccc(Cl)cc3)C2)c(C)n(C)c1C (stereo not given),x,x,-14%,x,x
O=C1CC(C(=O)O)S/C(=N\N=C\c2ccc(Br)cc2)N1 (stereo not given),0%,0%,17µM*,x,-1%
O=C(NC(=S)/C(=C1\CCCCCN1)[N+](=O)[O-])c1ccccc1,x,0.23µM*,x,x,x
COc1ccc(C)cc1NC(=O)COC(=O)Cc1ccc(-c2ccccc2)cc1,0%,7%,u,x,-1%
O=C(O)CCc1nnc2cnc3ccccc3n12,x,x,-4%,5%,x
O=C(N/N=C/c1cccnc1)c1ccc(F)cc1,u,14%,13µM*,x,27%
SMILES,Rab9 prom act,ELG1 genotoxic,FLuc counter,SMN2 splice enh,NPC1 promoter act
O=C(COc1ccc(Cl)cc1Cl)N1CCCN(C(=O)COc2ccc(Cl)cc2Cl)CC1,-2%,-12%,-9%,-34%,-2%
O=C1OCC2=C1C(c1cccc(Cl)c1)CC(=O)N2c1ccc(C(F)(F)F)cc1 (stereo not given),x,x,3%,-12%,x
Cc1c(-c2nc(-c3cccnc3)no2)cccc1[N+](=O)[O-],16%,u,u,21%,30%
COc1ccccc1C(=O)Nc1ccc(OCC(=O)N2C(C)CCCC2C)cc1 (stereo not given),9%,3%,8.5µM*,x,1%
Cc1ccc(NC(=O)c2ccc3c(SCC(=O)O)c4c(nc3c2)CCCC4)c(Br)c1,-4%,-3%,u,x,-6%
CC(C)(C)NC(=O)C(=O)N/N=C/c1ccc(F)cc1,2%,1%,-8%,5%,8%
C/C=N/NC(=O)c1cc(Br)ccc1O,-3%,-1%,6%,-10%,1%
CCc1ccc(OCC(=O)Nc2cc(S(=O)(=O)CC)ccc2O)cc1,-10%,-2%,24µM*,-11%,-2%
O=C(Nc1ccccc1)O[C@@H]1C[C@H]2CCC(=O)N3CC[C@@H](C1)[C@@H]23,u,u,21µM*,x,u
Cc1ccc(NC(=O)c2ncn(-c3ccccc3)n2)c(Cl)c1,x,x,u,20%,x
C[C@@H](NC(=O)[C@@H]1Cc2ccccc2CN1)C(=O)NCc1ccco1,-1%,2%,-1%,x,19%
Cc1ccc(SCc2ccc(C(=O)Nc3ccccc3C(=O)NC(C)C)cc2)cc1,-1%,10%,3%,x,2%
COc1ccc(Nc2ncnc3onc(C)c23)c(OC)c1,x,x,4%,x,x
O=c1c(Cl)c(NCc2ccco2)cnn1C12CC3CC(CC(C3)C1)C2,-3%,-9%,-18%,-15%,18%
O=C(CCCCl)Oc1ccc2cc(-c3ccc4ccccc4n3)c(=O)oc2c1,u,u,u,13µM*,u
COc1cccc(Cn2c(=O)c(C)nc3cnc(OCc4ccccc4)nc32)c1,x,x,x,-16%,x
O=Cc1cccn1-c1ccccc1,-2%,1%,-2%,x,-3%
Cc1c(Cl)sn(-c2ccc(Cl)cc2)c1=O,-39%,1%,8.5µM*,-99%,-24%
Cc1ccc(S(N)(=O)=O)cc1NC(=O)C(c1ccccc1)c1ccccc1,-1%,1%,0%,x,0%
Cc1cc(/C=C(/C#N)c2nc3ccccc3[nH]2)c(C)n1-c1cc(C(=O)O)cc(C(=O)O)c1,-12%,-2%,17µM*,-5%,-1%
